# Screening results from PubChem BioAssay.
# Only some compounds are listed: those with a hit (about 6.8% of all), similar ones and a draw of the others.
# T cruzi growth: T. cruzi proliferation inhibition | inhibition, % at 8.34 µM | 77,000 tested, 5.9% active | AID 624255 | T. cruzi beta-gal in NIH3T3, GalScreen luminescence, 90 h;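 active = mean inhibition above about 93%, with at least 55% of replicates each passing it, limit read from the data, passing the limit was not always enough; inconclusive = only one of those two conditions holds; inactive = neither condition holds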
# C diff HTS: blocks growth of Clostridium difficile. Clostridium difficile clinical isolate growth, OD600, 24 h; hits give low values. growth activity, negative = inhibition, % at 16 µg/mL (by protocol). 86,000 tested, 0.25% active. AID 1259249;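 active = mean growth activity at or below -80% and every replicate also at or below -80%; inconclusive = mean at or below -80% but some replicate above -80%; inactive = mean growth activity above -80%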;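 note: 0% = DMSO wells and -100% = levofloxacin 16 µg/mL wells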
# Pf Dd2 growth: blocks growth of Plasmodium falciparum Dd2 parasites. activity change, % at 10 µM. AID 1159554. P. falciparum Dd2 growth, SYBR Green, 72 h; hits give low values. 94,000 tested, 2.3% active; in the data active = activity change below about -80%; inconclusive = no clear call, values can overlap the other calls
# Active calls of the source: *; ? = inconclusive; . = not tested or not shown; ! = not confirmed by another sample.
SMILES,T cruzi growth,C diff HTS,Pf Dd2 growth
Cc1ccccc1S(=O)(=O)N1C[C@@H]2N[C@H](C1)C2c1ccc(-c2ccc(C#N)cc2)cc1 (stereo partly drawn),.,8,-84*!
COc1ccc(S(=O)(=O)Nc2ccc3c(c2)C(=O)N([C@H](C)CO)C[C@H](C)[C@H](CN(C)S(=O)(=O)c2ccc(F)cc2)OCCCC[C@H](C)O3)cc1,80,6,-50
CC(C)C#Cc1ccc2c(c1)O[C@H](CN(C)C)[C@H](C)CN([C@@H](C)CO)S2(=O)=O,.,-1,2
C[C@@H]1CN([C@H](C)CO)C(=O)c2cc(C#CCc3ccccc3)cnc2O[C@@H]1CN(C)CC1CC1,26,.,-81*
C/C=C/c1ccc([C@@H]2[C@@H](CO)N3CCCCN(S(=O)(=O)c4ccc(OC)cc4)C[C@@H]23)cc1,76,-7,-27
O=C(C[C@H]1C[C@@H]2c3cc(NC(=O)Nc4ccc(C(F)(F)F)cc4)ccc3O[C@@H]2[C@@H](CO)O1)NCc1ccccn1,35,1,-42
Cc1cccc(S(=O)(=O)N2CCCCN3[C@@H](CO)[C@H](c4ccc(-c5ccccc5)cc4)[C@@H]3C2)c1,94,47,12
C[C@H](CO)N1C[C@H](C)[C@H](CN(C)C(=O)Nc2ccccc2)Oc2ccc(NC(=O)Cc3ccccc3)cc2C1=O,27,6,-22
CCC(=O)N(C)C[C@H]1Oc2ncc(-c3ccccc3C)cc2C(=O)N([C@H](C)CO)C[C@H]1C,5,-3,36
O=C(Nc1ccc(C(F)(F)F)cc1)N1C[C@@H]2N[C@H](C1)C2c1ccc(-c2cccnc2)cc1 (stereo partly drawn),.,-102*!,-91*!
O=C(Nc1ccccc1F)N1CCCCN2[C@@H](CO)[C@@H](c3ccc(C#Cc4ccccc4)cc3)[C@@H]2C1,-41,33,-89*
CCCC(=O)N1CC2(C1)CN(S(=O)(=O)c1ccc(C)cc1)[C@@H](CO)c1[nH]c3cc(OC)ccc3c12,.,-13,-87*
Cc1ccc(S(=O)(=O)Nc2ccc3c(c2)C(=O)N([C@H](C)CO)C[C@H](C)[C@@H](CN(C)CC2CCCCC2)OCCCC[C@H](C)O3)cc1,48,-2,-38
COc1ccc(NC(=O)Nc2ccc3c(c2)[C@@H]2C[C@@H](CC(=O)N[C@@H](C)c4ccccc4)O[C@@H](CO)[C@@H]2O3)cc1,-7,1,-30
OC[C@@H]1Nc2ccc(C#Cc3ccc(F)cc3)cc2[C@H]2NCC[C@@H]12,.,48,-89*
C/C=C/c1ccc2c(c1)O[C@@H](CN(C)Cc1ccc(F)cc1)[C@@H](C)CN([C@H](C)CO)S2(=O)=O,39,-2,-36
C[C@@H]1CN([C@H](C)CO)C(=O)c2cc(NS(=O)(=O)c3ccc(F)cc3)ccc2O[C@@H](C)CCCCO[C@H]1CN(C)S(=O)(=O)c1ccccc1,.,-21,-45
O=C(Nc1ccc(C(F)(F)F)cc1)N1[C@@H]2CNC[C@H]1C2c1ccc(/C=C/c2ccccc2)cc1 (stereo partly drawn),.,-103*!,?
COCc1cn(CC[C@@H]2CC[C@H](NC(=O)CCN3CCCCC3)[C@H](CO)O2)nn1,-7,-4,19
CO[C@@H]1CN(C)C(=O)c2cc(NC(=O)CC(F)(F)F)ccc2OC[C@H](C)N(C(C)=O)C[C@@H]1C,.,-4,17
Cc1ccccc1-c1ccc([C@@H]2[C@@H](CO)N3CCCCN(C(=O)NC4CCCC4)C[C@H]23)cc1,95,23,9
Cc1ccc(S(=O)(=O)N(C)C[C@H]2OCCCC[C@@H](C)Oc3ccc(NC(=O)Nc4ccc(F)cc4)cc3C(=O)N([C@H](C)CO)C[C@@H]2C)cc1,.,.,-55
C[C@@H]1CN([C@@H](C)CO)C(=O)Cc2cc(NC(=O)Cc3ccccc3)ccc2O[C@H]1CN(C)Cc1ccc2c(c1)OCO2,79,0,-25
C[C@H]1CN([C@@H](C)CO)C(=O)c2cccc(NC(=O)Nc3ccc4c(c3)OCO4)c2O[C@@H]1CN(C)S(=O)(=O)c1ccc(F)cc1,7,-12,-16
C/C=C/c1ccc2c(c1)O[C@@H](CN(C)S(=O)(=O)c1ccccc1OC)[C@@H](C)CN([C@@H](C)CO)S2(=O)=O,67,1,-47
C[C@H]1CN([C@@H](C)CO)S(=O)(=O)c2ccc(-c3ccccc3)cc2O[C@@H]1CN(C)Cc1cccnc1,116*,-4,-34
C[C@H]1CCCCO[C@H](CN(C)S(=O)(=O)c2ccc(Cl)cc2)[C@@H](C)CN([C@@H](C)CO)C(=O)c2cc(NS(=O)(=O)c3ccc(Cl)cc3)ccc2O1,78,8,-67
Cc1noc(C)c1S(=O)(=O)N(C)C[C@@H]1OCc2ccccc2-c2c(n(C)c3ccccc23)C(=O)N([C@H](C)CO)C[C@@H]1C,85,-1,-84*
C[C@@H]1CN([C@H](C)CO)C(=O)c2cccc(NC(=O)Nc3cccc4ccccc34)c2O[C@@H]1CN(C)C(=O)Nc1ccc2c(c1)OCO2,80,6,-83*
